Where “and” joins values, the source holds several entries; their conditions need not be identical. Equal entries are not always repeated. The whole screen tested about 17,000 compounds, of which about 1,100 (6.5%) were called active.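 Rule for the calls: active = z-score of -3 or lower, meaning strong loss of probe binding signal; inactive = the rest.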 The full list was thinned out, with actives kept by preference. Some compounds were tested as several samples or in several runs, with calls that do not always agree.

The results in this text go back to PubChem BioAssay AID1259349 (Broad Institute, 2017).

The target in this assay is Insulin-degrading enzyme (Homo sapiens) (UniProt P14735). The assay is described as follows: displacers of FL-6b probe from IDE – biochemical, fluorescence anisotropy, probe displacement, primary screen (AID 1259349).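 Note: His-tagged human IDE residues 42-1019 made in E. coli with 30 nM FL-6b probe.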 Conditions: purified IDE, FL-6b probe fluorescence polarization; at 20 µM; stronger effect = lower value.
Insulin-degrading enzyme (Homo sapiens), sequence (P14735 42-1019 limits assumed): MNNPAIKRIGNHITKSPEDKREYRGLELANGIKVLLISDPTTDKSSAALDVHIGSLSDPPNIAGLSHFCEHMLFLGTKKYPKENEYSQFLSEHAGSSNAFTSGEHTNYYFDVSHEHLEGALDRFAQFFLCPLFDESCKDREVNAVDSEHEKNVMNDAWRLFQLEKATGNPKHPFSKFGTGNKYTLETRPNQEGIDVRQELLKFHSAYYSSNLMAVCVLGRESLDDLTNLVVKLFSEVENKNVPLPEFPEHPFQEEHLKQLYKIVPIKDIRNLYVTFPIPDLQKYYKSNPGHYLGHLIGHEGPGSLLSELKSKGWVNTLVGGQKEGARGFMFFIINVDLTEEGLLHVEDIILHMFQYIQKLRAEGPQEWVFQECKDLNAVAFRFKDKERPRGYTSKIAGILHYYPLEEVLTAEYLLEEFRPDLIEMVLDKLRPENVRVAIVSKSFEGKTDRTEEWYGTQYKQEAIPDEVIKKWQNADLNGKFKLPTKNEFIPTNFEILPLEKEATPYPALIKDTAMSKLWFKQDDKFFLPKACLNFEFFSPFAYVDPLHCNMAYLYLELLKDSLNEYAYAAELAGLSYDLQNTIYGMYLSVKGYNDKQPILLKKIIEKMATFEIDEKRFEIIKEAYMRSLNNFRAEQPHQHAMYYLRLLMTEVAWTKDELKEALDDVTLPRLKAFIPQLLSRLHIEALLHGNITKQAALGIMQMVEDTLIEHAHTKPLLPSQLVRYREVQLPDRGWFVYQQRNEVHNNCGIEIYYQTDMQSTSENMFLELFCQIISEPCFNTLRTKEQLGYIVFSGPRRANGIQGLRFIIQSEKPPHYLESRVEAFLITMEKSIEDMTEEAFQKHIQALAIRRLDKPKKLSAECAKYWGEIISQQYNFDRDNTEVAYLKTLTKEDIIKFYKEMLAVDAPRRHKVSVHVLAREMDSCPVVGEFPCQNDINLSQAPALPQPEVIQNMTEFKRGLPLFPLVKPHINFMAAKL
As to `O=C(C[C@@H]1CC[C@H]2NC[C@H](O)COC[C@@H]2O1)NCCN1CCCCC1`, the z-score is 0.878 (inactive).
In the case of `C[C@H]1CN([C@@H](C)CO)S(=O)(=O)c2ccc(C#CC3(O)CCCC3)cc2O[C@@H]1CN(C)C(=O)Nc1cccc(F)c1` it was -0.533 (inactive); in that of `Cc1cccc(-c2ccccc2[C@@H]2[C@H](C#N)N(c3ncc(-c4ccccc4)s3)[C@H]2CO)c1`, 4.05 (inactive).
As for `Cc1noc(C)c1S(=O)(=O)Nc1ccc2c(c1)C(=O)N([C@@H](C)CO)C[C@@H](C)[C@H](CN(C)C(=O)Nc1cccc3ccccc13)OCCCC[C@H](C)O2`, the z-score was 0.278 (inactive).
In the case of `COc1ccc2c3c([nH]c2c1)[C@H](CO)N(Cc1ccccc1Cl)CC31CN(C(=O)C2CC2)C1` it was -4.06 (active).
In the case of `CCCNC(=O)N1[C@@H]2CNC[C@H]1C2c1ccc(-c2cccc(C)c2)cc1` (some centres not stated) it was 0.449 (inactive) and -6.06 (active).
In the case of `Cc1ccc(-c2ccc(C3[C@H]4CNC[C@@H]3N4S(=O)(=O)c3ccccc3C)cc2)cc1` (some centres not stated) it was 1.05 (inactive) and 2.8 (inactive); in that of `COc1cccc(-c2ccc(C3[C@H]4CNC[C@@H]3N4C(=O)Nc3ccc(F)cc3)cc2)c1` (some centres not stated), -0.759 (inactive) and -1.81 (inactive); in that of `CCCNC(=O)N1[C@@H]2CNC[C@H]1C2c1ccc(-c2ccccc2)cc1` (some centres not stated), 0.774 (inactive) and 1.73 (inactive).
Turning to `COc1ccc2c3c([nH]c2c1)[C@@H](CO)N(Cc1ccncc1)CC31CN(C(=O)CN(C)C)C1`, the z-score is -0.567 (inactive).
As for `CO[C@H]1CN(C)C(=O)c2cc(NC(=O)C3CC3)ccc2OC[C@@H](C)N(Cc2cc(F)ccc2F)C[C@H]1C`, the z-score was -1.43 (inactive).
As for `C[C@@H]1CC(=O)N[C@H](c2ccccc2)C/C=C\C[C@H](c2ccccc2)NC1=O`, the z-score was 1.16 (inactive).
Regarding `COc1ccccc1C#Cc1ccc([C@@H]2[C@@H](CO)N(C(=O)C3CC3)[C@H]2C#N)cc1`, the z-score was -8.33 (active).
In the case of `C/C=C/c1ccc([C@@H]2[C@@H](CO)N3C(=O)CN(C(=O)Nc4cccc(OC)c4)C[C@@H]23)cc1` it was 0.379 (inactive).
As to `O=C(C1CCCCC1)N1CC(=O)N2[C@H](CO)[C@H](c3ccc(Br)cc3)[C@H]2C1`, the z-score is 2.21 (inactive).
In the case of `COCC(=O)Nc1ccc2c(c1)OC[C@@H](C)N(Cc1ccccc1C(=O)O)C[C@@H](C)[C@H](OC)CN(C)C2=O`, the z-score was 1.82 (inactive).
In the case of `Cc1ccccc1-c1ccc(C2[C@@H]3CN(C(=O)C4CCCCC4)C[C@H]2N3)cc1` (some centres not stated) it was 1.9 (inactive) and -13.9 (active); in that of `CN(C)C(=O)c1cccc(-c2ccc(C3[C@H]4CNC[C@@H]3N4C(=O)Nc3ccccc3F)cc2)c1` (some centres not stated), 1.08 (inactive) and 3.82 (inactive).
Consider `O=C(c1ccncc1)N1CCCCN2[C@H](CO)[C@H](c3ccc(-c4ccccc4)cc3)[C@H]2C1`, for which the z-score is -4.53 (active).
Turning to `Cn1cnc(S(=O)(=O)N2C[C@@H]3N[C@H](C2)C3c2ccc(-c3ccccc3F)cc2)c1` (some centres not stated), the z-score was 0.547 (inactive) and 0.421 (inactive).
In the case of `N#C[C@@H]1N[C@H](CO)[C@@H]1c1ccc(/C=C/c2ccccc2)cc1` it was 0.0442 (inactive); in that of `C[C@@H]1CN([C@H](C)CO)C(=O)c2cc(NC(=O)NC3CCCCC3)ccc2O[C@@H]1CN(C)S(C)(=O)=O`, 0.86 (inactive); in that of `O=C(C1CCC1)N1CC(=O)N2[C@@H](CO)[C@@H](c3ccc(C#Cc4cccc(F)c4)cc3)[C@@H]2C1`, -4.35 (active).
As for `O=C(c1cccnc1)N1CC(=O)N2[C@H](CO)[C@H](c3ccc(-c4cccnc4)cc3)[C@@H]2C1`, the z-score is 1.98 (inactive).
On to `CCCC#Cc1ccc([C@H]2[C@@H](CO)N3CCCCN(S(=O)(=O)CC)C[C@H]23)cc1`, for which the z-score is 3.29 (inactive).
In the case of `O=C(C[C@@H]1C=C[C@@H](NC(=O)c2ccc3c(c2)OCO3)[C@H](CO)O1)NC1Cc2ccccc2C1` it was 0.748 (inactive); in that of `CC(C)C#Cc1ccc([C@H]2[C@H](CO)N3CCCCN(C(=O)c4ccc(F)cc4)C[C@@H]23)cc1`, 1.11 (inactive); in that of `CCCC#Cc1ccc([C@H]2[C@@H](CO)N3C(=O)CN(C(=O)c4ccncc4)C[C@@H]23)cc1`, 3.16 (inactive).
On to `CC(C)C#Cc1ccc([C@@H]2[C@H]3CN(C(=O)NC(C)C)CCCCN3[C@H]2CO)cc1`, for which the z-score is 1 (inactive).
For `CN(C)C(=O)c1cccc(-c2ccc([C@H]3[C@H]4CN(C(=O)Cc5ccccc5)CC(=O)N4[C@H]3CO)cc2)c1`, the z-score is 1.91 (inactive).
As for `Cn1cnc(S(=O)(=O)N2C[C@@H]3N[C@H](C2)C3c2ccc(/C=C/c3ccccc3)cc2)c1` (some centres not stated), the z-score is -1.85 (inactive) and -5.13 (active).
In the case of `CCCC#Cc1ccc([C@@H]2[C@H](CO)N3CCCCN(S(=O)(=O)c4ccccc4F)C[C@@H]23)cc1` it was -4.86 (active); in that of `COc1cccc(-c2ccc([C@@H]3[C@@H](CO)N(C(=O)c4ccccn4)[C@H]3C#N)cc2)c1`, -6.41 (active).
Take `Cc1noc(C)c1S(=O)(=O)N(C)C[C@H]1Oc2ccc(N(C)C)cc2C(=O)N([C@H](C)CO)C[C@@H]1C`: the z-score is -1.17 (inactive).
In the case of `COc1ccc(-c2ccc([C@@H]3[C@@H](CO)N4CCCCN(C(=O)NC(C)C)C[C@H]34)cc2)cc1` it was -4.12 (active); in that of `COc1cccc(-c2ccc([C@@H]3[C@@H](C#N)N(C(=O)c4ccccn4)[C@H]3CO)cc2)c1`, -4.27 (active).
In the case of `COc1ccc(NC(=O)N2CC(=O)N3[C@H](CO)[C@@H](c4ccc(-c5ccc(C)cc5)cc4)[C@H]3C2)cc1` it was -0.113 (inactive).
In the case of `O=C(C1CCC1)N1CCCCN2[C@H](CO)[C@H](c3ccc(-c4ccncc4)cc3)[C@@H]2C1` it was -0.182 (inactive); in that of `COc1cccc(S(=O)(=O)Nc2ccc3c(c2)[C@@H]2C[C@@H](CC(=O)NC4CCCCC4)O[C@H](CO)[C@@H]2O3)c1`, -0.362 (inactive); in that of `CC(C)NC(=O)N1CCCCN2[C@H](CO)[C@@H](c3ccc(Br)cc3)[C@H]2C1`, 2.67 (inactive).
As to `CN1C(=O)c2cc(NC(=O)Nc3ccccc3Cl)ccc2OC[C@H]2O[C@H](CC(=O)NCCCN3CCOCC3)CC[C@H]21`, the z-score was -1.04 (inactive).
As to `O=C(CN1CCOCC1)N1CCCCN2[C@@H](CO)[C@H](c3ccc(/C=C/c4ccccc4)cc3)[C@@H]2C1`, the z-score was -4.3 (active).
Consider `CCCN1C[C@@H](C)[C@@H](OC)CN(C)C(=O)c2cc(NC(=O)C3CCC3)ccc2OC[C@H]1C`, for which the z-score was -0.201 (inactive).
In the case of `O=C(Nc1cccc(F)c1)N1CC(=O)N2[C@H](C1)[C@H](c1ccc(-c3ccccc3F)cc1)[C@@H]2CO` it was 0.741 (inactive); in that of `CN(C)CC#Cc1ccc([C@H]2[C@H](CO)N3CCCCN(CC4CC4)C[C@@H]23)cc1`, 3 (inactive).
As for `C[C@@H]1CCCCO[C@H](CN(C)S(=O)(=O)c2cn(C)cn2)[C@H](C)CN([C@H](C)CO)C(=O)c2cc(N(C)C)ccc2O1`, the z-score is -0.253 (inactive).
On to `CCCNC(=O)N1[C@@H]2Cn3c(ccc(-c4ccc(OC)cc4)c3=O)[C@H]1[C@@H](C(=O)NC1CCC1)[C@@H]2CO`, for which the z-score is -0.305 (inactive).
Consider `O=C(c1ccncc1)N1CC(=O)N2[C@H](CO)[C@H](c3ccc(-c4ccccc4F)cc3)[C@@H]2C1`, for which the z-score is 0.944 (inactive).
In the case of `OC[C@H]1[C@H](c2ccc(-c3cccnc3)cc2)[C@H]2CN(Cc3ccccn3)CCCCN21` it was -3.14 (active); in that of `OC[C@@H]1[C@H](c2ccc(C3=CCCC3)cc2)[C@H]2CN(Cc3ccncc3)CCCCN12`, 1.19 (inactive).
In the case of `CCCNC(=O)C[C@@H]1CC[C@H]2[C@@H](COC[C@H](O)CN2C(=O)Nc2ccc(Cl)c(Cl)c2)O1` it was -0.531 (inactive).
With `Cc1ccc(-c2ccc([C@H]3[C@H](CO)N4CCCCN(Cc5cncnc5)C[C@@H]34)cc2)cc1`, the z-score is 3.25 (inactive).
For `C/C=C/c1ccc([C@H]2[C@@H](CNC(=O)NC(C)C)N(C(=O)C3CCC3)[C@H]2CO)cc1`, the z-score was 1.01 (inactive).
In the case of `COc1ccc2c3c([nH]c2c1)[C@H](CO)N(Cc1nccs1)CC31CCN(Cc2cccnc2)CC1` it was -0.878 (inactive).
As to `COc1cccc(S(=O)(=O)Nc2ccc3c(c2)[C@@H]2C[C@H](CC(=O)NC4CCCCC4)O[C@H](CO)[C@@H]2O3)c1`, the z-score is 0.0301 (inactive).
Take `COc1cccc(NC(=O)N2[C@@H]3CNC[C@H]2C3c2ccc(-c3ccncc3)cc2)c1` (some centres not stated): the z-score is 0.421 (inactive) and 0.471 (inactive).
With `CC(=O)NC[C@H]1[C@H](c2ccccc2)[C@@H](CO)N1C(=O)Cc1cccnc1`, the z-score is 5.37 (inactive).
In the case of `O=C(c1cnccn1)N1CC(=O)N2[C@H](C1)[C@@H](c1ccc(C#CC3CCCCC3)cc1)[C@@H]2CO` it was 4.43 (inactive).
Consider `O=C(c1cccc(F)c1)N1CC(=O)N2[C@H](C1)[C@@H](c1ccc(C#Cc3ccc(F)cc3)cc1)[C@@H]2CO`, for which the z-score was 2.4 (inactive).
Regarding `CCCNC(=O)N1[C@H](C#N)[C@@H](c2ccccc2)[C@H]1CO`, the z-score is 3.95 (inactive).
In the case of `O=C(c1cccc(F)c1)N1CCCCN2[C@H](CO)[C@@H](c3ccc(-c4cncnc4)cc3)[C@H]2C1` it was 1.13 (inactive); in that of `O=C(c1cnccn1)N1CC(=O)N2[C@H](C1)[C@@H](c1ccc(C3=CCCCC3)cc1)[C@@H]2CO`, 0.336 (inactive).
In the case of `CC(=O)N(C)C[C@@H]1[C@@H](c2ccc(-c3ccccc3F)cc2)[C@@H](CO)N1C(C)=O` it was 2.54 (inactive); in that of `C[C@H](NC(=O)C[C@H]1CC[C@H]2[C@@H](COC[C@H](O)CN2C(=O)Nc2cccc(Cl)c2)O1)c1ccccc1`, 1.23 (inactive).
In the case of `COc1ccc(-c2ccc([C@@H]3[C@@H](C#N)N(C(=O)C4CCC4)[C@@H]3CO)cc2)cc1` it was 4.33 (inactive); in that of `CCCC#Cc1ccc([C@H]2[C@H]3CN(C(=O)c4cccnc4)CC(=O)N3[C@H]2CO)cc1`, 0.452 (inactive).
Turning to `CC(C)C#Cc1ccc([C@@H]2[C@@H](C#N)N(C(=O)C3CC3)[C@@H]2CO)cc1`, the z-score is 1.34 (inactive).
